# Data from PubChem BioAssay (Tox21).
# Values without a mark were called inactive. Records with an inconclusive call do not appear. Entries that show only a call come without a potency. The source made the active and inactive calls. Unless noted, the call rests on the fitted dose curve; in most records, active means well fitted curve in the direction sought with a large enough effect in the repeat runs; inconclusive means weak or mixed curves; inactive means no such curve, though single readings can be large; an effect the other way counts as inactive or inconclusive.
# Legend:
# [1] = A CellTox Green Cytotoxicity Assay to monitor cytotoxicity in HepG2 cells - 0 hour (AID 1224882); further: nearly all actives have a fitted effect of over 35% in size
# How it was run: (§1)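 HepG2, 600 cells/well premixed w/ CellTox Green; 5 h settle, 37 C/5% CO2; pintool cpd add (DMSO); 37 C, 40 h; fluorescence read at 0, 8, 16, 24, 32, 40 h.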
# [2] = A CellTox Green Cytotoxicity Assay to monitor cytotoxicity in HEK293 cells - 8 hour (AID 1224884); further: nearly all actives have a fitted effect of over 35% in size
# How it was run: (§2)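 Read-out: fluorescence of a cell-impermeant cyanine dye staining DNA of dead cells, proportional to cytotoxicity. HEK293, 600 cells/well with reagent, compound (23 nL DMSO) added after 5 h; reads at 0, 8, 16, 24, 32, 40 h.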
# [3] = qHTS RealTime-Glo MT Cell Viability Assay in HepG2 cells - 16 hour (AID 1224885); further: nearly all actives have a fitted effect of over 50% in size
# How it was run: (§3)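 Viability was tracked continuously by NanoLuc luminescence from prosubstrate reduced by living HepG2 cells, at successive time points over 40 h of compound exposure. Cells with reagent were preincubated 5 h at 37 °C before compound addition.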
# [4] = qHTS RealTime-Glo MT Cell Viability Assay in HEK293 cells - 24 hour (AID 1224886); further: top concentration of the series differs between compounds; nearly all actives have a fitted effect of over 50% in size
# How it was run: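 Viability tracked continuously by luminescence as live cells reduce a prosubstrate for NanoLuc; HEK293 cells preincubated 5 h, compound-treated at 37 C, and read at 0, 8, 16, 24, 32 and 40 h.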
# [5] = qHTS RealTime-Glo MT Cell Viability Assay in HEK293 cells - 8 hour (AID 1224887); further: top concentration of the series differs between compounds; nearly all actives have a fitted effect of over 50% in size
# How it was run: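 Luminescence readout at each listed time point; HEK293, 600 cells/well, RealTime-Glo MT reagent added with cells; compounds pinned (23 nL in DMSO) after 5 h at 37 C; continuous culture at 37 C.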
# [6] = A CellTox Green Cytotoxicity Assay to monitor cytotoxicity in HEK293 cells - 16 hour (AID 1224888); further: nearly all actives have a fitted effect of over 35% in size
# How it was run: as §2
# [7] = qHTS RealTime-Glo MT Cell Viability Assay in HepG2 cells - 0 hour (AID 1224889); further: nearly all actives have a fitted effect of over 50% in size
# How it was run: as §3
# [8] = A CellTox Green Cytotoxicity Assay to monitor cytotoxicity in HepG2 cells - 8 hour (AID 1224890); further: nearly all actives have a fitted effect of over 45% in size
# How it was run: as §1
# [9] = qHTS assay to identify small molecule antagonists of the estrogen receptor alpha (ER-alpha) signaling pathway using the BG1 cell line in the presence of 0.1 nM 17-beta-estradiol - cell viability counter screen (AID 1259241); further: nearly all actives have a fitted effect of over 40% in size
# How it was run: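 Following 5 days in phenol red-free medium with charcoal-stripped serum, VM7Luc4E2 cells received test compounds alongside 0.1 nM 17beta-estradiol (final) at 37C for 22 hr. Live cells were then quantified via protease-substrate fluorescence.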
# [10] = qHTS assay to identify small molecule antagonists of the androgen receptor (AR) signaling pathway using the MDA cell line in the presence of 0.5 nM R1881 - cell viability counter screen (AID 1259242); further: nearly all actives have a fitted effect of over 45% in size
# How it was run: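 Live-cell protease fluorescence, CellTiter-Fluor, 30 min at 37C. Cells: MDA-kb2, 3,000/well, preincubated 5 hr. Compounds plus 0.5 nM R1881 final, 16 hr, 37C, 0% CO2.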
# [11] = target: Estrogen receptor (Homo sapiens) (UniProt P03372); test: qHTS assay to identify small molecule antagonists of the estrogen receptor alpha (ER-alpha) signaling pathway using the BG1 cell line in the presence of 0.1 nM 17-beta-estradiol (AID 1259244); further: nearly all actives have a fitted effect of over 50% in size
# How it was run: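 Luminescence after ONE-Glo (30 min, room temperature) measured ERE-luciferase activity in VM7Luc4E2 cells treated 22 h with compound and 0.1 nM final 17beta-estradiol as stimulator.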
# [12] = qHTS assay to identify small molecule phospholipidosis (PLD) inducers (AID 1259344; active means well fitted curve in the direction sought with a large enough effect; an effect the other way counts as inactive or inconclusive)
# How it was run: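 Accumulated phospholipid, stained red by LipidTOX during 24 h compound treatment of HepG2 cells at 37 C, is quantified from images as pit number and intensity, normalised per cell using Hoechst-stained nuclei.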
# [13] = qHTS assay to identify small molecule HDAC inhibitors (AID 1259364); further: potency means the concentration at half of the fitted maximal effect;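 further: wild-type HCT-116 cells with endogenous class I/II HDAC activity; nearly all actives have a fitted effect of over 45% in size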
# How it was run: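 HCT-116 (wild type), 1,500 cells/well, overnight; compound 2 hr 37C 5% CO2; HDAC-Glo I/II reagent 30 min RT; luminescence readout.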
# [14] = qHTS assay to identify small molecule HDAC inhibitors - cell viability counter screen (AID 1259365)
# How it was run: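 HCT-116 wild-type, overnight attachment; 2hr drug exposure, 37C; CellTiter-Glo luminescent ATP readout after 30min RT.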
# [15] = qHTS assay to identify small molecule agonists of the sonic hedgehog signaling (Shh) pathway - cell viability counter screen (AID 1259366); further: nearly all actives have a fitted effect of over 50% in size
# How it was run: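 Compounds in DMSO were pin-transferred onto 3T3 Gli1-Luc cells that had settled 4hr; plates then stood 24hr at 37C and 5% CO2. One hour before the end, CellTiter-Fluor was added and fluorescence recorded.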
# [16] = qHTS assay to identify small molecule antagonists of the sonic hedgehog signaling (Shh) pathway - cell viability counter screen (AID 1259367); further: nearly all actives have a fitted effect of over 55% in size
# How it was run: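 CellTiter-Fluor signal in conditioned medium-stimulated 3T3 Gli1-Luc cells, 23 hr compound exposure, 37C.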
# [17] = qHTS assay to identify small molecule agonists of the sonic hedgehog signaling (Shh) pathway (AID 1259368; calls by dose curve;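 further: NIH/3T3-derived 3T3Gli1-Luc cells carrying a stable Gli1-driven firefly luciferase reporter; series mostly up to about 92 µM; nearly all actives have a fitted effect of over 15% in size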)
# How it was run: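 Read-out: firefly luciferase luminescence from a Gli1 response element reporter stably integrated in NIH/3T3-derived 3T3Gli1-Luc cells, measured 30 min at room temperature after reagent addition. Compound exposure lasted 24 hr at 37 C, 5% CO2.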
# [18] = qHTS assay to identify small molecule antagonists of the sonic hedgehog signaling (Shh) pathway (AID 1259369; calls by dose curve; further: nearly all actives have a fitted effect of over 45% in size)
# How it was run: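 Luminescence readout: firefly Luc under Gli1 response element in 3T3Gli1-Luc cells (NIH/3T3 clone). Antagonist mode, stimulation by conditioned medium; compound exposure 24hr at 37 C, 5% CO2.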
# [19] = A CellTox Green Cytotoxicity Assay to monitor cytotoxicity in HepG2 cells - 32 hour (AID 1224883); further: nearly all actives have a fitted effect of over 50% in size
# How it was run: as §1
# [20] = target: Androgen receptor (Homo sapiens) (UniProt P10275); test: qHTS assay to identify small molecule antagonists of the androgen receptor (AR) signaling pathway using the MDA cell line in the presence of 0.5 nM R1881 (AID 1259243); further: nearly all actives have a fitted effect of over 50% in size
# How it was run: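 MDA-kb2, MMTV-luc (AR/GR elements); 3,000 cells/well; cpd + 0.5 nM R1881 final; 16 hr 37C, 0% CO2; ONE-Glo 30 min RT; luminescence.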
# Estrogen receptor (Homo sapiens), sequence (P03372 whole entry, looked up): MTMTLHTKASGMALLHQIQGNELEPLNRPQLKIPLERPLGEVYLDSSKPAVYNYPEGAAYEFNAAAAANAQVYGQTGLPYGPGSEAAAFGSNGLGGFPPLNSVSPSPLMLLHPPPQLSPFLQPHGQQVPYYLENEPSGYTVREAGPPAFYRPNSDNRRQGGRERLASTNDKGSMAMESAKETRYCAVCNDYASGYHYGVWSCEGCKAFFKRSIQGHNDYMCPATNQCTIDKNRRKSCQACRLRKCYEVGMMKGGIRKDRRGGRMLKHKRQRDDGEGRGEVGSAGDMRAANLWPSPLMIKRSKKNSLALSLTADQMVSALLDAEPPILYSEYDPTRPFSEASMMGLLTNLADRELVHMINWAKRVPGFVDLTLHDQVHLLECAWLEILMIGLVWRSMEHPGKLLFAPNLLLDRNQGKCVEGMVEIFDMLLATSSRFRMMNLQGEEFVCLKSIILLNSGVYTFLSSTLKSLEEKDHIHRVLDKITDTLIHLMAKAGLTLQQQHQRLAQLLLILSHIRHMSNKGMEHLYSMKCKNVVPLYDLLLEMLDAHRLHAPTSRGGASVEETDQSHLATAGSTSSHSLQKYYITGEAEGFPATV
# Androgen receptor (Homo sapiens), sequence (P10275 whole entry, looked up): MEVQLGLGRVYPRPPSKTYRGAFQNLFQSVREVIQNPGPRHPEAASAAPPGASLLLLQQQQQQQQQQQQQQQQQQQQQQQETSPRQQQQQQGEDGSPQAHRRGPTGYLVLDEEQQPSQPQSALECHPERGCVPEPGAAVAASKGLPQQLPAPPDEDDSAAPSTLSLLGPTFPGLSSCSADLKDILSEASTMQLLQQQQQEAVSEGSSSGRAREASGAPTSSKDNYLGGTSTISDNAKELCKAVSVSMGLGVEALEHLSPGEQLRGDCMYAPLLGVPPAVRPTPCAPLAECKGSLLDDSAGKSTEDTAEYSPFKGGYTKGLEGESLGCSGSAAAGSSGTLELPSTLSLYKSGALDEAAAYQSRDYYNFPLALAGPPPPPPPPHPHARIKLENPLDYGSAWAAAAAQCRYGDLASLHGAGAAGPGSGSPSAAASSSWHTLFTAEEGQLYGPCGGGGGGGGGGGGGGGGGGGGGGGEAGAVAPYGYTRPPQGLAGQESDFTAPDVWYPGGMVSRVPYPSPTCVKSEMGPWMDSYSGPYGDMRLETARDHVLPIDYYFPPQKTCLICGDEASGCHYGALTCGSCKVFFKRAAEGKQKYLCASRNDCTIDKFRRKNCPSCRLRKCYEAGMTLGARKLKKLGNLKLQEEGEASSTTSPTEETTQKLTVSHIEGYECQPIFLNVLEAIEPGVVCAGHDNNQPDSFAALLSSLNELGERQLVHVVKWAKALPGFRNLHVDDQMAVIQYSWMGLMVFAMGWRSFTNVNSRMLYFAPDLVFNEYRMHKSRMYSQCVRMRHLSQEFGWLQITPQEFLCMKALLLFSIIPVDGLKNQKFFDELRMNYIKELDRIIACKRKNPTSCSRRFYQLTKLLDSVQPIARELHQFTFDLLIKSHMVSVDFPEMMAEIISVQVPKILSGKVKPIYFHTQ
compound,measurement,setting,value
CN1CC(=O)N/C1=N/C(=O)Nc1cccc(Cl)c1,Potency,[1],inactive
same,outcome,[2],inactive
same,outcome,[3],inactive
same,Potency,[4],inactive
same,Potency,[5],inactive
same,outcome,[6],inactive
same,Potency,[7],inactive
same,outcome,[8],inactive
same,outcome,[9],inactive
same,outcome,[10],inactive
same,outcome,[11],inactive
same,outcome,[12],inactive
same,Potency,[13],4.22 µM (active)
same,outcome,[14],inactive
same,Potency,[15],inactive
same,Potency,[16],inactive
same,outcome,[17],inactive
same,Potency,[18],inactive
CNCC(O)c1ccc(O)c(O)c1 (configuration not stated),Potency,[1],inactive
same,Potency,[19],inactive
same,outcome,[2],inactive
same,Potency,[4],inactive
same,Potency,[5],inactive
same,outcome,[6],inactive
same,outcome,[8],inactive
same,outcome,[9],inactive
same,outcome,[10],inactive
same,outcome,[11],inactive
same,Potency,[13],inactive
same,outcome,[14],inactive
same,Potency,[15],inactive
same,Potency,[16],inactive
same,outcome,[17],inactive
same,Potency,[18],inactive
CCC(C(=O)NC(=O)NC(C)=O)c1ccccc1 (configuration not stated),Potency,[1],inactive
same,outcome,[2],inactive
same,outcome,[3],inactive
same,Potency,[4],inactive
same,Potency,[5],inactive
same,outcome,[6],inactive
same,Potency,[7],inactive
same,outcome,[8],inactive
same,outcome,[9],inactive
same,outcome,[10],inactive
same,outcome,[11],inactive
same,PLD induction,[12],-2.71% [at 7.66 µM]
same,outcome,[14],inactive
same,Potency,[15],inactive
same,Potency,[16],inactive
same,outcome,[17],inactive
same,Potency,[18],inactive
O=C(O)Cc1csc(-c2ccc(Cl)cc2)n1,Potency,[1],inactive
same,Potency,[19],inactive
same,outcome,[2],inactive
same,Potency,[4],inactive
same,Potency,[5],inactive
same,outcome,[6],inactive
same,outcome,[8],inactive
same,outcome,[9],inactive
same,outcome,[10],inactive
same,Potency,[20],inactive
same,outcome,[11],inactive
same,outcome,[12],inactive
same,outcome,[14],inactive
same,Potency,[15],inactive
same,Potency,[16],inactive
same,outcome,[17],inactive
same,Potency,[18],inactive
CC(=O)Nc1ccc(OCC(O)CNC(C)C)cc1 (configuration not stated),Potency,[1],inactive
same,Potency,[19],inactive
same,outcome,[2],inactive
same,Potency,[4],inactive
same,outcome,[6],inactive
same,Potency,[7],inactive
same,outcome,[8],inactive
same,outcome,[9],inactive
same,outcome,[10],inactive
same,outcome,[12],inactive
same,outcome,[14],inactive
same,Potency,[15],inactive
same,Potency,[16],inactive
same,outcome,[17],inactive
same,Potency,[18],inactive
C=CCCCCCCCCC(=O)OCC,Potency,[1],inactive
same,Potency,[19],inactive
same,outcome,[3],inactive
same,Potency,[4],inactive
same,Potency,[5],inactive
same,outcome,[6],inactive
same,Potency,[7],inactive
same,outcome,[8],inactive
same,outcome,[9],inactive
same,outcome,[10],inactive
same,outcome,[11],inactive
same,Potency,[13],inactive
same,outcome,[14],inactive
same,Potency,[15],inactive
same,Potency,[16],inactive
same,outcome,[17],inactive
same,Potency,[18],inactive
CN1CCC(=C2c3ccccc3CCc3cccnc32)CC1,Potency,[1],inactive
same,outcome,[2],inactive
same,outcome,[3],inactive
same,Potency,[4],inactive
same,Potency,[5],inactive
same,outcome,[6],inactive
same,Potency,[7],inactive
same,outcome,[8],inactive
same,outcome,[9],inactive
same,outcome,[10],inactive
same,outcome,[11],inactive
same,Potency,[13],inactive
same,outcome,[14],inactive
same,outcome,[17],inactive
NCCCC(N)(C(=O)O)C(F)F (configuration not stated),Potency,[1],inactive
same,Potency,[19],inactive
same,outcome,[2],inactive
same,Potency,[4],inactive
same,Potency,[5],inactive
same,outcome,[6],inactive
same,Potency,[7],inactive
same,outcome,[8],inactive
same,outcome,[9],inactive
same,outcome,[10],inactive
same,outcome,[12],inactive
same,Potency,[13],inactive
same,outcome,[14],inactive
same,Potency,[15],inactive
same,Potency,[16],inactive
same,outcome,[17],inactive
same,Potency,[18],inactive
O=C(c1ccccc1)C1(O)CCCCC1,Potency,[1],inactive
same,Potency,[19],inactive
same,outcome,[3],inactive
same,Potency,[4],inactive
same,Potency,[5],inactive
same,outcome,[6],inactive
same,outcome,[8],inactive
same,outcome,[9],inactive
same,outcome,[10],inactive
same,Potency,[13],inactive
same,outcome,[14],inactive
same,Potency,[15],inactive
same,Potency,[16],inactive
same,outcome,[17],inactive
same,Potency,[18],inactive
CCOC(=O)CCC(=O)OCC,Potency,[1],inactive
same,outcome,[2],inactive
same,outcome,[3],inactive
same,Potency,[4],inactive
same,Potency,[5],inactive
same,outcome,[6],inactive
same,Potency,[7],inactive
same,outcome,[8],inactive
same,outcome,[9],inactive
same,outcome,[10],inactive
same,outcome,[11],inactive
same,Potency,[13],inactive
same,outcome,[14],inactive
same,Potency,[16],inactive
same,outcome,[17],inactive
same,Potency,[18],inactive
CC(CO)(CO)[N+](=O)[O-],Potency,[1],inactive
same,outcome,[2],inactive
same,outcome,[3],inactive
same,Potency,[4],inactive
same,Potency,[5],inactive
same,outcome,[6],inactive
same,Potency,[7],inactive
same,outcome,[8],inactive
same,outcome,[9],inactive
same,outcome,[10],inactive
same,outcome,[11],inactive
same,Potency,[13],inactive
same,outcome,[14],inactive
same,Potency,[15],inactive
same,Potency,[16],inactive
same,outcome,[17],inactive
same,Potency,[18],inactive
O=S(=O)(O)c1cccc2ccccc12,Potency,[1],inactive
same,Potency,[19],inactive
same,outcome,[2],inactive
same,Potency,[4],inactive
same,Potency,[5],inactive
same,outcome,[6],inactive
same,outcome,[8],inactive
same,outcome,[9],inactive
same,outcome,[10],inactive
same,Potency,[13],inactive
same,outcome,[14],inactive
same,Potency,[15],inactive
same,Potency,[16],inactive
same,outcome,[17],inactive
same,Potency,[18],inactive
C=CCCC(=O)O,Potency,[1],inactive
same,outcome,[2],inactive
same,outcome,[3],inactive
same,Potency,[4],inactive
same,Potency,[5],inactive
same,outcome,[6],inactive
same,Potency,[7],inactive
same,outcome,[8],inactive
same,outcome,[9],inactive
same,outcome,[10],inactive
same,outcome,[11],inactive
same,Potency,[13],inactive
same,outcome,[14],inactive
same,Potency,[15],inactive
same,Potency,[16],inactive
same,outcome,[17],inactive
same,Potency,[18],inactive
CCCCCCC#CC(=O)OC,Potency,[1],inactive
same,Potency,[19],inactive
same,outcome,[2],inactive
same,Potency,[4],inactive
same,Potency,[5],inactive
same,outcome,[6],inactive
same,Potency,[7],inactive
same,outcome,[8],inactive
same,outcome,[9],inactive
same,outcome,[10],inactive
same,outcome,[14],inactive
same,Potency,[16],inactive
same,outcome,[17],inactive
same,Potency,[18],inactive
CCN[C@H]1C[C@H](C)S(=O)(=O)c2sc(S(N)(=O)=O)cc21,Potency,[1],inactive
same,outcome,[2],inactive
same,outcome,[3],inactive
same,Potency,[4],inactive
same,Potency,[5],inactive
same,outcome,[6],inactive
same,Potency,[7],inactive
same,outcome,[8],inactive
same,outcome,[9],inactive
same,outcome,[10],inactive
same,outcome,[11],inactive
same,outcome,[12],inactive
same,Potency,[13],inactive
same,outcome,[14],inactive
same,Potency,[15],inactive
same,Potency,[16],inactive
same,outcome,[17],inactive
same,Potency,[18],inactive
CCCCOCCOC(=O)CCCCCCCCC(=O)OCCOCCCC,Potency,[1],inactive
same,Potency,[19],inactive
same,outcome,[2],inactive
same,Potency,[4],inactive
same,Potency,[5],inactive
same,outcome,[6],inactive
same,Potency,[7],inactive
same,outcome,[8],inactive
same,outcome,[9],inactive
same,outcome,[10],inactive
same,Potency,[13],inactive
same,outcome,[14],inactive
same,Potency,[15],inactive
same,outcome,[17],inactive
